The entries come from a sample that favours hits as a whole.
DUX4_inh: blocks DUX4-driven transcriptional activation. actives 0.8% (n = 37,000). 293T-iDUX4 ZSCAN4-Gaussia luciferase reporter, 24 h; active compounds read low. activity change, negative = inhibition, % (no concentration beside the values). AID 1224904;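 active = mean inhibition of at least 10% in the main channel, exceeding the control channel by a set limit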;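 also: 0% = median of neutral control wells and -100% = median of positive control wells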
* hit, by the source's call.

SMILES DUX4_inh
O=C(Cc1ccncc1)N1CCCCN2[C@H](CO)[C@@H](c3ccc(-c4ccncc4)cc3)[C@H]2C1 15.7
CCCNC(=O)[C@H]1[C@H](CO)[C@H]2Cn3c(cccc3=O)[C@H]2N1CC 4.4
CC(=O)N1[C@@H]2Cn3c(ccc(-c4cccc(C(=O)N(C)C)c4)c3=O)[C@H]1[C@@H](C(=O)O)[C@@H]2CO -4.9
O=C(Cc1ccncc1)N1CCCCN2[C@H](CO)[C@H](c3ccc(C#Cc4ccccc4F)cc3)[C@@H]2C1 -38.5*
O=C(Cc1ccccc1)N1CCCCN2[C@H](CO)[C@@H](c3ccc(C#CC4(O)CCCC4)cc3)[C@@H]2C1 -4.7
